Data taken from PubChem BioAssay (Tox21).
Values joined by “and” are separate entries in the source; they are usually repeats but may differ in a detail not shown here. Equal values may be shown once. Results filed as inconclusive are left out. Some compounds were tested as several samples or in several runs, with calls that do not always agree. Active and inactive are the calls of the source. The call rests on the fitted dose curve; in most records, active means well fitted curve in the direction sought with a large enough effect in the repeat runs; inconclusive means weak or mixed curves; inactive means no such curve, though single readings can be large; an effect the other way counts as inactive or inconclusive.

Key:
[1] = qHTS RealTime-Glo MT Cell Viability Assay in HepG2 cells - 40 hour (AID 1224870); further: nearly all actives have a fitted effect of over 50% in size; further: potency means the concentration at half of the fitted maximal effect
Summary of the method: (§1)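 HepG2 cells (600/well) mixed with RealTime-Glo MT reagent, settled 5 h at 37 C/5% CO2 before compound addition. Nonlytic NanoLuc luminescence from viable-cell prosubstrate reduction read repeatedly during 40 h treatment at 37 C.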

[2] = A CellTox Green Cytotoxicity Assay to monitor cytotoxicity in HEK293 cells - 40 hour (AID 1224871); further: nearly all actives have a fitted effect of over 45% in size; further: potency means the concentration at half of the fitted maximal effect
Summary of the method: (§2)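 Cytotoxicity was tracked continuously in HEK293 cells by a DNA-binding dye excluded from viable cells. Compounds were transferred in DMSO 5 h after seeding; fluorescence was recorded at intervals up to 40 h.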

[3] = qHTS RealTime-Glo MT Cell Viability Assay in HEK293 cells - 16 hour (AID 1224872); further: nearly all actives have a fitted effect of over 50% in size; further: potency means the concentration at half of the fitted maximal effect
Summary of the method: (§3)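 HEK293 cells were seeded at 600 cells/well together with NanoLuc luciferase and cell-permeant prosubstrate, preincubated 5 h at 37 C/5% CO2, then given compound in DMSO by pintool. Luminescence from viable-cell prosubstrate reduction was read repeatedly over 40 h.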

[4] = qHTS RealTime-Glo MT Cell Viability Assay in HEK293 cells - 40 hour (AID 1224874); details: RealTime-Glo luminescence; max response: stronger effect = lower value; further: nearly all actives have a fitted effect of over 50% in size; further: potency means the concentration at half of the fitted maximal effect
Summary of the method: (§4)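 Nonlytic bioluminescent viability monitoring. HEK293 at 600 cells/well with reagent; 5 h settle; compound transfer by pintool; plates held at 37 C and read at set time points.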

[5] = A CellTox Green Cytotoxicity Assay to monitor cytotoxicity in HEK293 cells - 24 hour (AID 1224875); further: series mostly up to about 77 µM; nearly all actives have a fitted effect of over 45% in size
Summary of the method: as §2

[6] = A CellTox Green Cytotoxicity Assay to monitor cytotoxicity in HepG2 cells - 16 hour (AID 1224876); further: nearly all actives have a fitted effect of over 45% in size; further: potency means the concentration at half of the fitted maximal effect
Summary of the method: (§5)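 Real-time, homogeneous cytotoxicity readout: dead-cell DNA staining by CellTox Green in HepG2 monolayers, fluorescence measured at timed intervals up to 40 h of continuous compound exposure.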

[7] = A CellTox Green Cytotoxicity Assay to monitor cytotoxicity in HepG2 cells - 24 hour (AID 1224878); further: nearly all actives have a fitted effect of over 45% in size; further: potency means the concentration at half of the fitted maximal effect
Summary of the method: as §5

[8] = A CellTox Green Cytotoxicity Assay to monitor cytotoxicity in HepG2 cells - 40 hour (AID 1224879); further: nearly all actives have a fitted effect of over 40% in size; further: potency means the concentration at half of the fitted maximal effect
Summary of the method: as §5

[9] = qHTS RealTime-Glo MT Cell Viability Assay in HEK293 cells - 0 hour (AID 1224880)
Summary of the method: as §4

[10] = A CellTox Green Cytotoxicity Assay to monitor cytotoxicity in HEK293 cells - 32 hour (AID 1224881); further: nearly all actives have a fitted effect of over 40% in size; further: potency means the concentration at half of the fitted maximal effect
Summary of the method: as §2

[11] = A CellTox Green Cytotoxicity Assay to monitor cytotoxicity in HepG2 cells - 32 hour (AID 1224883); further: nearly all actives have a fitted effect of over 50% in size; further: potency means the concentration at half of the fitted maximal effect
Summary of the method: as §5

[12] = A CellTox Green Cytotoxicity Assay to monitor cytotoxicity in HEK293 cells - 8 hour (AID 1224884); further: nearly all actives have a fitted effect of over 35% in size
Summary of the method: as §2

[13] = qHTS RealTime-Glo MT Cell Viability Assay in HepG2 cells - 16 hour (AID 1224885); further: nearly all actives have a fitted effect of over 50% in size; further: potency means the concentration at half of the fitted maximal effect
Summary of the method: (§6)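 HepG2 cells were seeded at 600 cells/well together with NanoLuc luciferase and a cell-permeant prosubstrate, preincubated 5 h at 37 C/5% CO2, then pin-dosed with compounds in DMSO. Nonlytic luminescence from viable cells was read at each time point.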

[14] = qHTS RealTime-Glo MT Cell Viability Assay in HEK293 cells - 8 hour (AID 1224887); further: nearly all actives have a fitted effect of over 50% in size; further: potency means the concentration at half of the fitted maximal effect
Summary of the method: as §4

[15] = A CellTox Green Cytotoxicity Assay to monitor cytotoxicity in HEK293 cells - 16 hour (AID 1224888); further: nearly all actives have a fitted effect of over 35% in size
Summary of the method: as §2

[16] = qHTS RealTime-Glo MT Cell Viability Assay in HepG2 cells - 0 hour (AID 1224889); further: nearly all actives have a fitted effect of over 50% in size
Summary of the method: as §6

[17] = qHTS RealTime-Glo MT Cell Viability Assay in HepG2 cells - 32 hour (AID 1224877); further: nearly all actives have a fitted effect of over 55% in size
Summary of the method: as §6

[18] = A CellTox Green Cytotoxicity Assay to monitor cytotoxicity in HepG2 cells - 0 hour (AID 1224882); further: nearly all actives have a fitted effect of over 35% in size
Summary of the method: as §5

[19] = qHTS RealTime-Glo MT Cell Viability Assay in HEK293 cells - 24 hour (AID 1224886); further: nearly all actives have a fitted effect of over 50% in size; further: potency means the concentration at half of the fitted maximal effect
Summary of the method: as §3

[20] = qHTS RealTime-Glo MT Cell Viability Assay in HepG2 cells - 8 hour (AID 1224873); further: nearly all actives have a fitted effect of over 55% in size
Summary of the method: as §1
On the % scale 0 is the no-effect control and ±100 the full control effect.

O=C1CC(=O)NC(=O)N1
inactive: Potency [1] | Potency [2] | Potency [3] | max response [4] 12.1% | Potency [5] | Potency [6] | Potency [7] | Potency [8] | outcome [9] | Potency [10] | Potency [11] | Potency [12] | Potency [13] | Potency [14] | Potency [15] | outcome [16]

CC(C)(C)c1cc(O)ccc1O
inactive: Potency [1] | Potency [2] | Potency [5] | Potency [6] | Potency [17] | Potency [7] | Potency [8] | outcome [9] | Potency [10] | Potency [11] | Potency [12] | Potency [13] | Potency [14] | Potency [15] | outcome [16]

O=C1C2CC=CCC2C(=O)N1SC(Cl)(Cl)Cl (stereo not drawn)
inactive and 10.8 µM (active): Potency [8]
inactive and 9.61 µM (active): Potency [11]
inactive: outcome [9] | outcome [18] | Potency [12] | Potency [15] | outcome [16]
active: Potency [2] 6.81 µM | Potency [3] 3.83 µM | Potency [4] 43.5 µM and 3.41 µM | Potency [10] 21.5 µM | Potency [19] 43.5 µM and 3.41 µM | Potency [14] 27.1 µM
inactive and 19.2 µM (active): Potency [1]
inactive and 12.1 µM (active): Potency [7]
inactive and 42.9 µM (active): Potency [6] | Potency [13]

ClC1=C(Cl)C2(Cl)C(CBr)CC1(Cl)C2(Cl)Cl (stereo not drawn)
inactive: Potency [1] | max response [4] -5.43% | Potency [6] | Potency [17] | Potency [7] | Potency [8] | outcome [9] | Potency [11] | Potency [12] | Potency [13] | outcome [16]
43.6 µM (active) and inactive: Potency [3] | Potency [14]
54.9 µM (active) and inactive: Potency [2]

Oc1ccc(Cc2ccc(O)cc2)cc1
inactive: Potency [1] | Potency [2] | outcome [20] | Potency [5] | Potency [6] | Potency [17] | Potency [7] | Potency [8] | outcome [9] | Potency [10] | outcome [18] | Potency [11] | Potency [12] | Potency [13] | Potency [14] | Potency [15] | outcome [16]

OP(O)c1ccccc1
inactive: Potency [2] | Potency [3] | outcome [20] | max response [4] 9.39% | Potency [5] | Potency [6] | Potency [17] | Potency [7] | Potency [8] | outcome [9] | Potency [10] | outcome [18] | Potency [11] | Potency [12] | Potency [13] | Potency [19] | Potency [14] | Potency [15] | outcome [16]

O=c1[nH]oc2c1CCNC2
inactive: Potency [1] | Potency [2] | Potency [3] | max response [4] 5.54% | Potency [5] | Potency [17] | outcome [9] | Potency [10] | outcome [18] | Potency [12] | Potency [13] | Potency [19] | Potency [14] | Potency [15] | outcome [16]

Cn1c(N)nc2c3cccnc3ccc21
inactive: Potency [1] | Potency [2] | Potency [3] | max response [4] -11% | Potency [5] | Potency [6] | Potency [17] | Potency [7] | Potency [8] | outcome [9] | outcome [18] | Potency [11] | Potency [12] | Potency [13] | Potency [19] | Potency [14] | Potency [15] | outcome [16]

[P]#[In]
inactive: Potency [1] | Potency [2] | Potency [3] | max response [4] 0.3% | Potency [5] | Potency [6] | Potency [17] | Potency [8] | outcome [9] | outcome [18] | Potency [11] | Potency [12] | Potency [19] | Potency [14] | Potency [15] | outcome [16]

CCCCCCCC(=O)Cl
inactive: Potency [1] | Potency [2] | Potency [3] | max response [4] 5.36% | Potency [5] | Potency [6] | Potency [17] | Potency [7] | Potency [8] | outcome [9] | outcome [18] | Potency [12] | Potency [19] | Potency [14] | Potency [15] | outcome [16]

CCOC1Oc2ccc(OS(C)(=O)=O)cc2C1(C)C (stereo not drawn)
active: Potency [4] 34.4 µM
inactive: Potency [1] | Potency [2] | outcome [20] | Potency [5] | Potency [6] | Potency [7] | Potency [8] | outcome [9] | Potency [10] | Potency [11] | Potency [12] | Potency [13] | Potency [14] | Potency [15] | outcome [16]

CCC1(c2cccc(O)c2)CCCCN(C)C1 (stereo not drawn)
inactive: Potency [2] | Potency [3] | outcome [20] | max response [4] 3.71% | Potency [5] | Potency [6] | Potency [17] | Potency [7] | Potency [8] | outcome [9] | Potency [10] | outcome [18] | Potency [11] | Potency [12] | Potency [13] | Potency [19] | Potency [14] | Potency [15] | outcome [16]

CCCOc1nn(C(=O)NS(=O)(=O)c2ccccc2C(=O)OC)c(=O)n1C
inactive: Potency [1] | Potency [2] | Potency [3] | max response [4] 22.1% | Potency [5] | Potency [6] | Potency [7] | Potency [8] | outcome [9] | Potency [11] | Potency [12] | Potency [13] | Potency [19] | Potency [14] | Potency [15] | outcome [16]

C[C@H](CN1CCOCC1)C(C(=O)N1CCCC1)(c1ccccc1)c1ccccc1
inactive: Potency [1] | Potency [2] | outcome [20] | Potency [5] | Potency [6] | Potency [17] | Potency [7] | Potency [8] | outcome [9] | Potency [10] | outcome [18] | Potency [12] | Potency [13] | Potency [14] | Potency [15] | outcome [16]

O=C(Cl)c1ccccc1
inactive: Potency [1] | Potency [2] | Potency [3] | max response [4] -3.78% | Potency [5] | Potency [6] | Potency [17] | Potency [8] | outcome [9] | Potency [10] | outcome [18] | Potency [11] | Potency [12] | Potency [13] | Potency [19] | Potency [14] | Potency [15] | outcome [16]
